LMNA splice mod: changes lamin A minigene splicing in HeLa cells. HeLa LMNA splicing GFP/RFP minigene ratio, 48 h. Potency, µM (top dose mostly 46.1 µM), inactives show top-dose ratio change, negative = inhibition, actives largely listed as inhibitors. 0.01% of 200,000 active. AID 1487; active means well fitted inhibition curve with a large enough effect in the signal ratio, with a control signal flat, not every such curve was filed as active; inconclusive means small, poorly fitted or top-dose-only effect, or effect the other way, or a change in a side signal; the % refers to the signal ratio; further: potency means the concentration at half of the fitted maximal effect
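S3 HeLa stable clones carrying a lamin A-EGFP splicing minigene plus DsRed2 were seeded at 600 cells/well in Opti-MEM with 2% FBS, pin-dosed and incubated 48 h at 37°C. Acumen cytometry (488 nm) gave the GFP/RFP total-intensity ratio.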
IMPase cell inh: cell-permeable inhibitors of inositol monophosphatase (IMPase) | CHO-M1 cells, IP1 accumulation, HTRF TR-FRET ratio | inhibition (IP1 accumulation), % at 46.1 µM | 120,000 tested, under 10 active | AID 901; active means well fitted curve in the direction sought with a large enough effect in the signal ratio, not every such curve was filed as active; inconclusive means small, poorly fitted or top-dose-only effect, or a change in a side signal; inactive means no such curve, though single readings can be large or run the other way; the % refers to the signal ratio;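 further: cells stimulated with carbachol in lithium chloride buffer; plate controls were DMSO basal wells for no effect and reference inhibitor wells for full effect; higher means more IMPase inhibition seen as more IP1 and lower FRET ratio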
Target sequence (P97697 whole entry, looked up): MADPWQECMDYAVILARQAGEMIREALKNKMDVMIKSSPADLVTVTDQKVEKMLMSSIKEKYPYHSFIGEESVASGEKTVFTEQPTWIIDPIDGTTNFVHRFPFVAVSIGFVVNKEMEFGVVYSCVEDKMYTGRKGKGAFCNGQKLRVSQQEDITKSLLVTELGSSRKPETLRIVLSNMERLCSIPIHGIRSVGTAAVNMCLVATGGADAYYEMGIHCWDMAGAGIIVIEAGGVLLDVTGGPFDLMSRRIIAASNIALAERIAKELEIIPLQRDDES
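In this qHTS, compounds (final up to 46 uM) act on CHO-M1 cells that are then activated through the M1 receptor with carbachol, in pH 7.4 buffer containing 50 mM LiCl, for 30 min. IP1 accumulation is quantified by the IP-One immunoassay.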
ALDH1A1 inh: inhibitors of human aldehyde dehydrogenase 1A1; P00352; Purified ALDH1A1, NADH fluorescence, propionaldehyde substrate; Potency, µM (titrated, usually from 75.3 µM), for the others: at the highest dose activity, negative = inhibition, usual class: inhibitors; 7.3% of 220,000 active; AID 1030;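 further: potency means the concentration at half of the fitted maximal effect; plate controls were no enzyme wells and a reference inhibitor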
PNC inhibitor: perinucleolar compartment assembly inhibition; PC3M PTB-GFP, PNC prevalence imaging, 16 h; active compounds read low; activity change (PNC), negative = inhibition, % at 10 µM; 3.1% of 140,000 active; AID 2417;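 active means readout at or below -70, meaning at least 70% loss of cells showing the perinucleolar compartment, a nuclear body marking cancer cells; inconclusive means readout between -30 and a set limit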;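 further: plate controls were DMSO wells for no effect and camptothecin positive control wells for full effect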
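Compounds are pinned in duplicate onto adhered PC3M cells stably expressing GFP-tagged PTB and incubated 16 h at 37 C. Cells are then fixed, nuclei stained with Hoechst, and PNC-positive cells counted.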
KinaseGlo FLuc: Kinase-Glo luciferase inhibition (counter-screen). Potency, µM (highest dose often 38.3 µM), for inactives: at the highest dose activity change, negative = inhibition, actives largely listed as inhibitors. AID 1379. Kinase-Glo luciferase, ATP luminescence, 8 min. 0.28% of 200,000 active; active means well fitted inhibition curve with a large enough effect; inconclusive means small, poorly fitted or top-dose-only effect; further: potency means the concentration at half of the fitted maximal effect; nearly all actives have a fitted effect of over 60% in size
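Compounds were added to a substrate mix at pH 7.2 (50 mM imidazole, 10 uM ATP, within the enzyme's linear range), followed by Kinase-Glo detection reagent; luminescence was measured after 8 minutes at ambient temperature.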
HPGD block: blocks human HPGD enzyme activity | P15428 | purified HPGD, NADH fluorescence kinetic, PGE2 substrate | Potency, µM, inactives show at the highest dose activity change, negative = inhibition, most hits filed as inhibitors | 4.3% of 150,000 active; further: potency means the concentration at half of the fitted maximal effect
Target sequence (P15428 whole entry, looked up): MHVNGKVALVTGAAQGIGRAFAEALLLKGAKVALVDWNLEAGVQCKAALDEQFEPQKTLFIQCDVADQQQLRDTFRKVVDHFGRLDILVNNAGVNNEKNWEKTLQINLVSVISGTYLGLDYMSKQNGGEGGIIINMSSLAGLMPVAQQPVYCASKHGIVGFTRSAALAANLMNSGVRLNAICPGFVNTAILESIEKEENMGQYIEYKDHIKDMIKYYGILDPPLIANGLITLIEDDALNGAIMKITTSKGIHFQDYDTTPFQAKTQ
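20 nM HPGD preincubated 15 min at room temperature with compound in 50 mM Tris-HCl pH 8, 0.01% Tween 20. Started with 1 mM NAD+ and 30 uM prostaglandin E2; NADH fluorescence (360/450 nm) read 5 times over 30-s intervals, last minus first.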
* marks the source's active call; other numbers are inactive results; ? = inconclusive; . = no result shown; [ ] = dose if it differs, or a comment. Only some compounds are listed: those with a hit (about 10% of all), similar ones and a draw of the others. Unless noted, the call rests on the fitted dose curve; in most records, active means well fitted inhibition curve with a large enough effect (not every such curve was filed as active); inconclusive means small, poorly fitted or top-dose-only effect, or another doubt; inactive means no such curve, though single readings can be large or run the other way. Unless noted, on the % scale 0 is the no-effect control and ±100 the full control effect.

SMILES	LMNA splice mod	IMPase cell inh	ALDH1A1 inh	PNC inhibitor	KinaseGlo FLuc	HPGD block
Cc1ccc(-n2nnnc2SCC(=O)N2CCN(C(=O)c3ccco3)CC2)c(C)c1	-17.4%	-3.9	?	-82.8*	-1.1%	-4.9%
CC/C(=N\NC(=O)c1ccc(-c2ccccc2)cc1)C12CC3CC(CC(C3)C1)C2	2.1%	-5.1	12.6µM*	0.5	16.9%	-24.6%
CN1C(=O)c2cccc3c(S(=O)(=O)Nc4cccc(C(=O)O)c4)ccc1c23	.	12.5	.	.	.	.
CCCCCCCCCCCCC/C=C/[C@@H](O)[C@H](CO)NCCCCCCCC	.	.	-4.0%	.	0.2%	-8.8%
COc1cccc(NC(=O)N2CCN3CCCCC3C2)c1 (centres undefined)	9.7%[46 µM]	.	.	.	.	.
COc1ccccc1NC(=O)c1cccc(S(=O)(=O)N2CCCCCC2)c1	.	3.7	.	.	.	.
O=S(=O)(c1ccc(N=C2NN=C(c3cc(F)ccc3F)CS2)cc1)N1CCOCC1	.	.	28.2µM*	.	.	.
COc1ccc(S(=O)(=O)NCC(c2cccnc2)N2CCN(c3ccccc3OC)CC2)cc1C (centres undefined)	-3.3%	-2.6	?	-12.7	-1.7%	-9.1%
CCC(=O)NCCNc1ccc([N+](=O)[O-])cn1	2.2%	.	0.7%	-80.7*	0.4%	-16.9%
CC1Cc2ccccc2N1C(=S)NC(=O)c1ccco1 (centres undefined)	5.3%[46 µM]	.	22.4µM*	.	2.5%	.
Cc1ccc(CSc2nnc3[nH]c(=O)cc(C)n23)cc1	2.3%[46 µM]	.	.	.	.	.
Cn1c(=O)c(CCc2ccccc2)nc2cnc(Oc3ccccc3)nc21	.	.	8.91µM*	.	-2.5%	-16.1%
Cc1cc(C)cc(-n2cccc2/C=C2/C(=N)N3C(=NC2=O)SN=C3S(C)(=O)=O)c1	-13.1%[46 µM]	.	5.01µM*	.	3.0%	.
Cc1ccccc1N1C(=O)c2cc(S(N)(=O)=O)c(Cl)cc2N[C@H]1C	?	-4.0[20.6 µM]	?	.	-1.7%[17.1 µM]	-27.2%
COc1cc(/C=C(\NC(=O)c2ccccc2)C(=O)NCCO)c([N+](=O)[O-])cc1OC	-17.5%	.	-0.7%	-93.1*	0.2%	-5.0%
Cc1cccc(/C=N\NC(=O)c2csnn2)c1	1.0%[0.0737 µM]	8.3	-52.4%	16.2	?	3.16µM*
CCn1cc(C(=O)N2CCCC2)c(=O)c2cc(S(=O)(=O)N3CCOCC3)ccc21	-22.1%	1.4	3.6%	18.3	0.5%	0.7%
COC(=O)NC(c1cccs1)C(C(C)=O)C(=O)OC (centres undefined)	.	.	-5.0%[13.5 µM]	.	.	.
CCOc1cc(S(=O)(=O)Nc2ccc(Cl)cn2)ccc1Cl	-4.0%	-4.4	-12.1%	?	1.5%	-0.3%
S=c1[nH]nc(-c2ccc3ccccc3n2)n1-c1ccc2ncccc2c1	6.1%	.	-15.6%	-15.2	0.4%	12.6µM*
Cc1ccc(C(=O)CC2(O)C(=O)N(CCc3ccccc3)c3ccc(Br)cc32)o1 (centres undefined)	-5.6%	6.8	?	40.6	2.4%	-13.7%
CCOC(=O)C1CCCN(Cc2ccccc2F)C1 (centres undefined)	3.7%	2.6	11.2µM*	-88.9*	1.4%	-5.4%
S=c1[nH]nc(CSc2nc3ccccc3s2)n1C1CCCCC1	?	4.9	3.16µM*	20.6	-5.3%	7.08µM*
Cc1cc2nc3c(=O)[nH]c(=O)nc-3n(CC(O)C(O)C(O)COP(=O)(O)O)c2cc1C (centres undefined)	?	.	-1.3%	.	1.5%[39.9 µM]	-28.5%
O=C(Nc1ncnc2sc3c(c12)CCCCC3)c1ccco1	-9.9%	9.8	11.3%	-124.3*	-0.3%	?
SMILES	LMNA splice mod	IMPase cell inh	ALDH1A1 inh	PNC inhibitor	KinaseGlo FLuc	HPGD block
N#Cc1cc2c(nc1SC1CC(=O)N(c3ccccc3)C1=O)CCC2 (centres undefined)	6.5%	.	-13.6%	?	-4.7%	-0.1%
O=C1CC(N2CCN(c3nc4ccccc4s3)CC2)C(=O)N1Cc1cccs1 (centres undefined)	?	9.3	22.4µM*	?	3.6%	-1.8%
COc1cc(/C=C(\C#N)C(=O)NC2CCCCC2C)ccc1OS(=O)(=O)c1ccc(C)cc1 (centres undefined)	?	4.7	8.91µM*	?	0.7%	?
Cn1c(=O)n(C/C=C/c2ccccc2)c(=O)c2c1nc1n2CCN1c1ccc(F)cc1	-8.0%[46 µM]	.	.	.	.	.
O=S(=O)(c1ccc(F)cc1)c1nc(-c2ccco2)oc1Nc1ccccc1	-13.4%	.	?	?	-3.6%	-12.6%
Cc1cc(C(F)(F)F)nn1Cc1ccc(C(=O)NCc2ccco2)o1	15.1%	0.0	17.8µM*	?	-0.3%	?
Cc1ccc(NC(=O)C(Nc2ccccc2)c2ccccc2)cc1 (centres undefined)	-8.2%	.	-9.2%	-25.0	5.1%	-4.4%
COc1ccccc1C1=NNC(=NCc2ccccc2)SC1	-9.1%[46 µM]	.	?	.	-5.8%	.
CC1=C(n2nnc3ccccc32)C(c2ccccc2)C(C#N)=C(N)O1 (centres undefined)	-15.7%	4.3	12.6µM*	?	-0.3%	?
S=C(NC1CCCCC1)NC1CCCCC1	.	.	?	.	.	-17.6%
O=C(c1nc2ccccc2s1)N1CCSCC1	-1.4%	13.4	-0.6%	?	0.3%	8.91µM*
CSc1ncnc2c1ncn2C1OC(CO)C(O)C1O (centres undefined)	?	.	6.2%	.	-0.4%	-14.0%
COc1cccc(Cn2c(=O)c(-c3cccc(F)c3)nc3cncnc32)c1	.	.	-6.6%	.	-3.3%	20µM*
CC(C)CCNC(=O)c1ccc(Cn2c(SCC(N)=O)nc3ccccc3c2=O)cc1	-7.8%[46 µM]	.	.	.	.	.
CCOC(=O)c1c(N)sc(C)c1-c1ccccc1	.	.	?	.	-1.9%[39.9 µM]	25.1µM*
Clc1ccc(-c2nnc3sc(Cc4cccs4)nn23)c(Cl)c1	-12.6%	1.7	?	26.0	-5.5%	?
COc1ccc(S(=O)(=O)c2cn(C)c3cc(N4CCCCCC4)c(F)cc3c2=O)cc1	19.1%[46 µM]	.	.	.	.	.
Cc1ccc(Cn2c(CNS(=O)(=O)c3ccc(C(C)(C)C)cc3)nc3cccnc32)cc1	-22.7%[46 µM]	.	.	.	.	.
CC1Cc2ccccc2N1C(=O)COC(=O)CNC(=O)c1ccc(Br)o1 (centres undefined)	-8.5%	6.9	28.2µM*	35.8	2.5%	-12.3%
Cn1c(Cc2cccs2)nnc1SC/C=C/c1ccccc1	-0.7%	7.0	-5.5%	-100.0*	0.8%	-27.4%
O=C(Nc1ccccc1)Nc1ccc(C(=O)N2CCOCC2)cc1	-7.0%	-4.3	3.1%	-5.4	3.16µM*	15.8µM*
Cc1cc(C)nc(N2CCN(c3nnnn3-c3ccccc3)CC2)n1	-5.5%	-3.3	22.4µM*	11.6	-2.3%	-6.0%
CN(C)S(=O)(=O)c1ccc(C(=O)OCC(=O)Nc2sc3c(c2C#N)CCCCC3)cc1	2.9%	.	-15.4%	54.0	-0.4%	-4.0%
Cc1cc(C)n2c(SCC(=O)Nc3ncc(C(F)(F)F)cc3Cl)nnc2n1	1.8%	-2.8	12.6µM*	11.4	22.8%	-9.7%
